The values below come from PubChem BioAssay.

The source made the active and inactive calls.

A short description of test [1]: optical density shifts of acrAB sulA E. coli – strain DRC41, OD650, 48 h, E. coli filamentation inducer project, primary screen (AID 1152).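 Note: E. coli MC1000 strain DRC41 lacking acrAB efflux pump and sulA.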 The conditions noted are these: higher = more signal, called active from +8 up or from −8 down.
Test [2] is described as follows: probe aLefty1 binding on compound microarray – biochemical, small-molecule microarray, 635/667 nm fluorescence, primary screen (AID 1153).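 Note: score merges spot fluorescence with signal-to-noise ratio from the scanned slide images.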 The conditions noted are these: higher = more signal.
Test [3] is described as follows: plasmodial surface anion channel blockers, osmotic lysis – cell-based, P. falciparum Indochina, OD700, 1 h, primary screen (AID 1154). The conditions noted are these: P. falciparum Indochina infected RBC osmotic lysis, higher = more signal, called active from +8 up or from −8 down.
A short description of test [4]: plasmodial surface anion channel blockers, osmotic lysis – cell-based, P. falciparum Indochina, OD700, 2 h, primary screen (AID 1155).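 Note: lysis reports solute entry through the parasite surface anion channel PSAC.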 The conditions noted are these: P. falciparum Indochina infected erythrocytes, higher = more signal, called active from +8 up or from −8 down.
Test [5] in a line: changes in parasitized red cell lysis, either direction – P. falciparum Indochina, OD700, 3 h, PSAC antagonist project, primary screen (AID 1156). The conditions noted are these: P. falciparum-infected erythrocytes, osmotic lysis, higher = more signal, called active from +8 up or from −8 down.
Test [6] in a line: plasmodial surface anion channel blockers, osmotic lysis – cell-based, P. falciparum Indochina, OD700, 18 h, primary screen (AID 1157). The conditions noted are these: P. falciparum Indochina infected erythrocytes, osmotic lysis OD700, 18 h; higher = more signal, called active from +8 up or from −8 down.
A short description of test [7]: S6 kinase pathway phospho-S6 level changes – cell-based, A549, cytoblot, luminescence, serum-stimulated, primary screen (AID 1158).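 Note: serum-stimulated A549 lung adenocarcinoma cells; signal is phosphorylated S6 detected by cytoblot immunostaining with HRP secondary.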 The conditions noted are these: 5 h, higher = more signal.
The target in test [8] is NADPH oxidase 2 (Homo sapiens) (UniProt P04839). Put plainly: compounds shifting NOX2 Amplex Red fluorescence – cell-based, HEK293-NOX2, PMA-stimulated, NOX inhibitor project, primary screen (AID 1159). Note: test concentration not given here. The conditions noted are these: 45 min, higher = more signal, called active from +8 up or from −8 down.
Chain of NADPH oxidase 2 (Homo sapiens) (P04839 whole entry, looked up): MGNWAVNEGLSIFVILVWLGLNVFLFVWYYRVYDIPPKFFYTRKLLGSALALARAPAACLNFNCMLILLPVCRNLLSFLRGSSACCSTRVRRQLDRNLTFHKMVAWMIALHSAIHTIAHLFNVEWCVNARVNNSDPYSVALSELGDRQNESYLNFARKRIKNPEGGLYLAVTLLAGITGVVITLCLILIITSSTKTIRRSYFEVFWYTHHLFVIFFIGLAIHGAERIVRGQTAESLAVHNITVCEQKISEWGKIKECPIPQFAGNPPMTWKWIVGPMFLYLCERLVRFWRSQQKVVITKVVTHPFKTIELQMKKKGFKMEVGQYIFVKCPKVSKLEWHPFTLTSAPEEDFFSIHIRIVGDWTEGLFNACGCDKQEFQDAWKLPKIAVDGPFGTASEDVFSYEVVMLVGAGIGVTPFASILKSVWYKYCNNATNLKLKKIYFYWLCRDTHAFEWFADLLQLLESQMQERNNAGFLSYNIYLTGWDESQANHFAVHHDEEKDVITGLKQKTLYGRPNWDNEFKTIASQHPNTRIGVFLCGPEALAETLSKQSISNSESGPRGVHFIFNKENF
Test [9] has as its target NADPH oxidase 4 (Homo sapiens) (UniProt Q9NPH5). Put plainly: compounds shifting NOX4 Amplex Red fluorescence – cell-based, HEK293-NOX4, tetracycline-induced, NOX inhibitor project, primary screen (AID 1160). The conditions noted are these: HEK293-NOX4, Amplex Red H2O2 fluorescence, 45 min; higher = more signal, called active from +8 up or from −8 down.
The target of test [10] is NADPH oxidase 5 (Homo sapiens) (UniProt Q96PH1). As to the kind of experiment: compounds shifting NOX5 Amplex Red fluorescence – cell-based, HEK293-NOX5, NOX inhibitor project, primary screen (AID 1161). The conditions noted are these: HEK293-NOX5, ionomycin, 45 min, higher = more signal.
Chain of NADPH oxidase 5 (Homo sapiens) (Q96PH1 whole entry, looked up): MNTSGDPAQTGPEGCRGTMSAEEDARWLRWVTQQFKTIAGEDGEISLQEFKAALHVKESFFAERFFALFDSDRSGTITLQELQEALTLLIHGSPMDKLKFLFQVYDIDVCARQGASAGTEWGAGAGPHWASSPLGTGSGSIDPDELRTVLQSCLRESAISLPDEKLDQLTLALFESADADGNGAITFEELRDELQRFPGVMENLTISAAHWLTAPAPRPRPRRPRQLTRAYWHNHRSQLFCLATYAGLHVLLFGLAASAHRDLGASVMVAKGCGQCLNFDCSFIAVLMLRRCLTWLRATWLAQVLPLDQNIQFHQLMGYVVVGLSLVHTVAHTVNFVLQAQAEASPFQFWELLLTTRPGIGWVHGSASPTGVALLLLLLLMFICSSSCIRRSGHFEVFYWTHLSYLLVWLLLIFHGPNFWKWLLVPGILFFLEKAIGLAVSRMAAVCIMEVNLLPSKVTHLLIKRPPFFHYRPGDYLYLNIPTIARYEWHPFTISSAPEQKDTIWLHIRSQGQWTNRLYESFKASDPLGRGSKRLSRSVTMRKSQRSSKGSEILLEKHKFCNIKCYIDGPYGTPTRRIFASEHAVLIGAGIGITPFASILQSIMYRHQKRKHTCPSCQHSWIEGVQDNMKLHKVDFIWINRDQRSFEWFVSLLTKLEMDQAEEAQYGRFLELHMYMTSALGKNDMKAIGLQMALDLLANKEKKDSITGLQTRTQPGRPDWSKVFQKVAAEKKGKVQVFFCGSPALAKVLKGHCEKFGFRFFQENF
The nature of test [11]: compound effects on lung adenocarcinoma cell viability – A549, calcein-AM fluorescence, 48 h, basal, profiling panel (AID 1162). Note: test concentration not given here. The conditions noted are these: higher = more signal.
Test [12] in a line: compound effects on differentiated 3T3-L1 adipocyte viability – cell-based, 3T3-L1 adipocytes, calcein-AM fluorescence, 48 h, basal, profiling panel (AID 1163). Note: test concentration not given here. The conditions noted are these: 3T3-L1 adipocytes viability, higher = more signal.
The nature of test [13]: compound effects on hepatocellular carcinoma cell viability – HepG2, calcein-AM fluorescence, 48 h, basal, profiling panel (AID 1164). Note: test concentration not given here. The conditions noted are these: higher = more signal.
Test [14] is described as follows: compound effects on multiple myeloma cell viability – MM1S, calcein-AM fluorescence, 48 h, basal, profiling panel (AID 1165). Note: test concentration not given here. The conditions noted are these: higher = more signal.
The nature of test [15]: calcein-AM signal in unstimulated myeloma cells – cell-based, calcein-AM fluorescence, 48 h, PK04 Diversity Set, profiling panel (AID 1166).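 Note: cells grown under basal conditions without added stimulus; test concentration not given here.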 The conditions noted are these: RPMI8226 myeloma viability, higher = more signal.
Test [16] can be described thus: JC-1 mitochondrial signal, unstimulated HepG2 cells – cell-based, JC-1 fluorescence, 24 h, 100 nL compound, profiling panel (AID 1167). Note: test concentration not given here. The conditions noted are these: HepG2 mitochondrial potential, higher = more signal.
Test [17] can be described thus: JC-1 mitochondrial signal, unstimulated adipocytes – cell-based, JC-1 fluorescence, 3T3-L1 adipocytes, 24 h, 100 nL compound, profiling panel (AID 1168). Note: test concentration not given here. The conditions noted are these: JC-1 mitochondrial fluorescence, higher = more signal, called active from +8 up or from −8 down.
Test [18] can be described thus: JC-1 mitochondrial signal, unstimulated myeloma cells – cell-based, JC-1 fluorescence, RPMI8226, 24 h, 100 nL compound, profiling panel (AID 1169). Note: test concentration not given here. The conditions noted are these: JC-1 mitochondrial potential fluorescence, higher = more signal.
The nature of test [19]: JC-1 mitochondrial signal, unstimulated MM1S myeloma – cell-based, JC-1 fluorescence, 24 h, 100 nL compound, profiling panel (AID 1170). Note: test concentration not given here. The conditions noted are these: MM1S mitochondrial potential, higher = more signal.
The nature of test [20]: resazurin metabolic signal in A549 cells – cell-based, resazurin fluorescence, 24 h, PK04 Diversity Set, profiling panel (AID 1171). Note: test concentration not given here. The conditions noted are these: A549 viability, higher = more signal, called active from +8 up or from −8 down.

Chain of NADPH oxidase 4 (Homo sapiens) (Q9NPH5 whole entry, looked up): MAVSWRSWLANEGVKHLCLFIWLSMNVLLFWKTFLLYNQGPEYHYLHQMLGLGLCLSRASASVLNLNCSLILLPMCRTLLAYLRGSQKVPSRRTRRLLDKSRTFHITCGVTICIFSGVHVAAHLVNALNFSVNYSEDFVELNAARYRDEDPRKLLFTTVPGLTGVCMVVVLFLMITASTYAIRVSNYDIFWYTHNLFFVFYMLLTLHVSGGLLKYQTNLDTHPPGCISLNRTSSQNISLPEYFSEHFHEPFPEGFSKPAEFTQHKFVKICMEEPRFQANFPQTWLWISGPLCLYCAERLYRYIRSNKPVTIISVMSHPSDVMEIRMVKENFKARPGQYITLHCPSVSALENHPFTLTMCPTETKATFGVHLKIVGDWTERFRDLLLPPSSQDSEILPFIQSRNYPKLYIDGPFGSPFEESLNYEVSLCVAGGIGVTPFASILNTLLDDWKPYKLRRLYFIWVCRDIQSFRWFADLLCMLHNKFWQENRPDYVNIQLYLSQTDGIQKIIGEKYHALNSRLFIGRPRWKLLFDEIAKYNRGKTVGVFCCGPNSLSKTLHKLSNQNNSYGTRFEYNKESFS

With `COc1ccc(O[C@H]2C=C[C@@H](c3ccccc3)O[C@@H]2COC(=O)CCC(C)=NOC[C@@H](O)[C@H]2O[C@@H]3OC(C)(C)O[C@@H]3[C@H]2O)cc1`, the z-score in test [1] is -1.89 (inactive); in [3], 4.09 (inactive); in [4], 1.12 (inactive); in test [5], 1.11 (inactive); in [6] it was 0.662 (inactive); in test [7] it was 0.332. In addition, the z-score is -1.42 (inactive) in test [8]; 0.0675 (inactive) in test [9]; -1.42 in test [10]; 1.11 in test [11]; -0.519 in [12]; 0.26 in test [13]. Besides, the z-score is 0.152 in test [14]; -0.0547 in test [15]; -0.42 in test [16]; 0.157 (inactive) in test [17]; -0.299 in [18]; -0.199 in test [19]. In addition, in test [20], the z-score was 0.138 (inactive). In test [2], the composite z-score turned out to be 0.0004.

Consider `CCOC(=O)[C@H](CC(C)C)NC(=O)CCC1CC(OC(=O)NCc2ccc3c(c2)OCO3)CC2(CCCC(COC(=O)NCC(c3ccccc3)c3ccccc3)O2)O1` (stereo not given in full), for which the z-score is 0.0056 (inactive) in test [1]; 2.08 (inactive) in test [3]; 0.316 (inactive) in test [4]; -0.532 (inactive) in [5]; -0.071 (inactive) in test [6]; -0.438 in [7]. In addition, the z-score in test [8] is -0.312 (inactive); in [9], 1.03 (inactive); in test [10] it was 0.698; in [11], -0.338; in test [12], -0.335; in [13], -0.312. The z-score in [14] was -3.41; in test [15], 0.592; in [16], -0.106; in test [17] it was 0.604 (inactive); in [18], -0.828; in test [19], 0.0369. For the same compound, the z-score in [20] is 0.577 (inactive). Also, the composite z-score in test [2] is -0.106.

Regarding `COc1ccc(O[C@H]2C=C[C@@H](c3ccccc3)O[C@@H]2COC(=O)CCC(C)=NO[C@@H]2O[C@H](COC(C)=O)[C@@H](OC(C)=O)[C@H](OC(C)=O)[C@H]2OC(C)=O)cc1`, the z-score is 0.37 (inactive) in [1]; 1.73 (inactive) in [3]; 0.583 (inactive) in [4]; 1.1 (inactive) in test [5]; 0.539 (inactive) in [6]; -1.01 in test [7]. Besides, the z-score in [8] was 1.08 (inactive); in test [9], 1.75 (inactive); in test [10] it was 0.222; in test [11], -0.502; in test [12] it was 0.0711; in [13], -0.574. Further, the z-score in test [14] was -0.794; in test [15], -0.433; in test [16], -1.05; in test [17], -0.882 (inactive); in [18] it was 0.722; in [19], -0.375. For the same compound, the z-score in test [20] is 0.363 (inactive). In addition, the composite z-score in test [2] is -0.019.

Regarding `CO[C@@H]1COC(=O)[C@H](CCSC)NC(=O)CC=C[C@@H](C)COC(=O)[C@H](C)NC(=O)CC=C[C@H]1C`, the z-score in [1] was 0.675 (inactive); in test [3], -0.0455 (inactive); in test [4] it was 0.327 (inactive); in test [5], 0.033 (inactive); in test [6] it was 0.353 (inactive); in [7] it was 0.399. The z-score was -0.906 (inactive) in test [8]; -0.0183 (inactive) in test [9]; 0.0788 in test [10]; 0.205 in test [11]; 0.0719 in [12]; 0.677 in test [13]. Further, the z-score in [14] is 0.174; in test [15] it was -0.0512; in test [16], 0.381; in [17], -0.225 (inactive); in [18] it was -0.226; in test [19], 2.32. Further, the z-score in test [20] is 0.767 (inactive). The composite z-score in [2] is -0.231.

Take `O=C(NN=C1C[C@@H](O)[C@@H](O)[C@@H]2[C@@H]3C(=O)N(Cc4ccccc4)C(=O)[C@@H]3CC[C@@H]12)OCc1ccccc1`: the z-score in test [1] is 0.151 (inactive); in test [3] it was 1.91 (inactive); in test [4] it was 0.801 (inactive); in test [5], 0.458 (inactive); in [6] it was 0.526 (inactive); in test [7] it was 0.0339. The z-score is -1.23 (inactive) in test [8]; 0.0701 (inactive) in test [9]; 0.224 in [10]; 0.272 in test [11]; -0.201 in test [12]; -0.258 in test [13]. The z-score in test [14] was 0.372; in test [15], 0.582; in test [16], 1.23; in test [17], 0.806 (inactive); in test [18], -0.37; in test [19] it was -1.53. The z-score in test [20] was -0.534 (inactive). In addition, in test [2], the composite z-score amounted to 0.0837.
